Results taken from PubChem BioAssay (NCATS).
The source made the active and inactive calls. The call rests on the fitted dose curve; in most records, active means well fitted curve in the direction sought with a large enough effect; inconclusive means small, poorly fitted or top-dose-only effect, or another doubt; inactive means no such curve, though single readings can be large or run the other way.

target: Alpha-galactosidase (Coffea arabica) (UniProt Q42656); experiment: Counterscreen for Glucocerebrosidase Inhibitors: qHTS Assay for Coffee Bean alpha-Galactosidase at pH 4.5 (AID 957); settings: purified coffee bean alpha-galactosidase, fluorogenic substrate; series mostly up to 76.9 µM
Method in brief: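 Enzyme is added first (2 nM final), then compounds titrated from 0.7 nM to 77 uM, then 80 uM 4-methylumbelliferyl alpha-D-galactopyranoside; after 20 min at room temperature a pH 10 NaOH/glycine stop precedes fluorescence reading at 365/440 nm.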

Chain of Alpha-galactosidase (Coffea arabica) (Q42656 whole entry, looked up): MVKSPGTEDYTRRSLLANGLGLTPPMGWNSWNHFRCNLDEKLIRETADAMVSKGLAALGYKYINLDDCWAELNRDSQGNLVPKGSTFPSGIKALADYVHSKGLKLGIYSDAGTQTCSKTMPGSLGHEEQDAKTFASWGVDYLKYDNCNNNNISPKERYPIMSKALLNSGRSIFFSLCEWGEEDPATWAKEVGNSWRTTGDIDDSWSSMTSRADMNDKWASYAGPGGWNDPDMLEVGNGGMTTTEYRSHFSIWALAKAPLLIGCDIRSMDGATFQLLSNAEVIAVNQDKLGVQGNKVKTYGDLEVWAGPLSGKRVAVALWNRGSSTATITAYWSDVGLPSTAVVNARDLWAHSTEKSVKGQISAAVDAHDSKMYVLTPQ

SMILES | outcome
O=NN(CCCl)C(=O)NCCCl | inactive
CN1CCC[C@@H]1CCO[C@](C)(c1ccccc1)c1ccc(Cl)cc1 | inactive
CN(C)CCC=C1c2ccccc2C=Cc2ccccc21 | inactive
Cc1cn[nH]c1 | inactive
N=c1nc(N2CCCCC2)cc(N)n1O | inactive
O=c1c(O)c(-c2ccc(O)c(O)c2)oc2cc(O)cc(O)c12 | inactive
CCCC(CCC)C(=O)O | inactive
CC(=O)Nc1nnc(S(N)(=O)=O)s1 | inactive
Fc1ccc([C@@H]2CCNC[C@H]2COc2ccc3c(c2)OCO3)cc1 | inactive
O=C(C1CCCCC1)N1CC(=O)N2CCc3ccccc3C2C1 (configuration not stated) | inactive
O=c1n(CCCN2CCN(c3cccc(Cl)c3)CC2)nc2ccccn12 | inactive
CC(C)(C)NC(=O)[C@H]1CC[C@H]2[C@@H]3CC[C@H]4NC(=O)C=C[C@]4(C)[C@H]3CC[C@]12C | inactive
CC(=O)N[C@@H](CS)C(=O)O | inactive
CN1CCN(C2=Nc3cc(Cl)ccc3Nc3ccccc32)CC1 | inactive
O=C1NC(=O)C(c2ccccc2)(c2ccccc2)N1 | inactive
NC(=O)NO | inactive
Cc1[nH]c(=O)c(C#N)cc1-c1ccncc1 | inactive
CC(C)[N+](C)(CCOC(=O)C1c2ccccc2Oc2ccccc21)C(C)C | inactive
CN1C[C@H](CNC(=O)OCc2ccccc2)C[C@@H]2c3cccc4c3c(cn4C)C[C@H]21 | inactive
CN(C)CC/C=C1\c2ccccc2COc2ccccc21 | inactive
NC(=O)OCC(COC(N)=O)c1ccccc1 | inactive
CNCCCN1c2ccccc2CCc2ccccc21 | inactive
